Results as given in the supplement of paper PMC11219838.
A number with no mark means an inactive call.

test system: Caenorhabditis elegans L1 (N2); test: survival and reproduction score of C. elegans L1 (0: 0-10 living worms, 1: 11-20, 2: 21-50, 3: >50, 4: overgrown) (score 0-4); higher = more worms, less nematicidal, active = 1 or less; extreme values may be limits of the assay; conditions: 60 µM; 6 days; temperature: 20 °C
Method in brief: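 About 20 synchronized C. elegans N2 L1s were added per 96-well well with E. coli HB101 in liquid NGM, and compound was pinned to 60 µM final (0.6% v/v DMSO). Sealed plates were shaken at 200 rpm for 6 days at 20 °C. Survival and reproduction were scored under a dissection microscope as an ordinal score of living worms per well. The scale ran 0 (0–10 worms) to 4 (overgrown, starved), and two biological replicates were averaged.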

Row | Compound | survival and reproduction score
1 | Cc1ncc2c(c1-c1noc(-c3ccccc3)n1)CCC2 | 4
2 | Cc1ccccc1OCc1nc(-c2ccc(NC(=O)c3ccc(Br)o3)cc2)no1 | 4
3 | Cc1ccc(-c2nnc(SCC(=O)Nc3nccs3)o2)cc1 | 4
4 | Cc1ccccc1OCc1nc(-c2ccc(Cl)cc2)no1 | 4
5 | Cn1c(SCc2cccc(F)c2)nnc1-c1ccco1 | 4
6 | Clc1ccc(CSc2nnc(-c3ccccc3Cl)o2)cc1 | 4
7 | Cc1ccc(OCc2nc(-c3ccc(F)cc3)no2)cc1C | 4
8 | Ic1ccc(CSc2nnc(-c3ccco3)o2)cc1 | 3.5
9 | Cc1cc(OCc2nc(-c3cccnc3)no2)cc(C)c1Br | 4
10 | Clc1ccc(-c2nc(-c3ccncc3)no2)c(Cl)c1 | 2
11 | O=C(CSc1nnc(-c2ccncc2)o1)Nc1cc(Cl)cc(Cl)c1 | 4
12 | COc1ccccc1-c1nnc(SCC(=O)Nc2ccc(C)cc2)o1 | 4
13 | Cc1cc(OCc2nc(-c3ccccc3)no2)ccc1Cl | 4
14 | CC(C)c1ccc(OCc2nc(-c3ccccn3)no2)cc1 | 4
15 | CCCc1nnc(SCc2nnc(-c3ccccc3)o2)o1 | 4
16 | COc1ccccc1NC(=O)c1ccccc1-c1nc(-c2ccccc2F)no1 | 4
17 | COc1cccc(-c2noc(COc3cc(C)cc(C)c3)n2)c1 | 4
18 | Cc1cc(Br)ccc1OCc1nc(-c2ccncc2)no1 | 4
19 | Fc1cccc(-c2nc(-c3cccnc3)no2)c1 | 0 (active)

Row | Compound | survival and reproduction score
20 | COc1cccc(-c2noc(CSc3ccc(Cl)cc3)n2)c1 | 4
21 | Clc1ccc(-c2nc(-c3ccncc3)no2)cc1 | 0.5 (active)
22 | COc1nc(-c2ccccc2)ccc1-c1noc(C(C)C)n1 | 4
23 | O=S(=O)(CCC(F)=C(F)F)c1ncc(Cl)s1 [fluensulfone] | 4
24 | O=C(CSc1nnc(-c2cccc(Br)c2)o1)c1ccc2c(c1)CCCC2 | 4
25 | Cc1[nH]c2ccc(-c3nnc(SCC(=O)NCc4ccc(F)cc4)o3)cc2c1C | 4
26 | CC(C)Oc1cccc(-c2nc(-c3ccccn3)no2)c1 | 4
27 | Clc1cccc(-c2nc(-c3ccc4c(c3)OCO4)no2)c1 | 4
28 | O=C(CSc1nnc(-c2ccc(Br)cc2)o1)OCc1ccccc1 | 4
29 | Clc1ccc(CSc2nnc(-c3ccccc3)o2)c(Cl)c1 | 4
30 | COc1ccccc1-c1nnc(SCc2ccccc2C#N)o1 | 4
31 | CSc1ccccc1-c1nc(-c2cccnc2)no1 | 4
32 | Cc1ccc(SC(C)c2nc(-c3cccnc3)no2)cc1 (stereo not drawn) | 4
33 | CCOc1nc(-c2ccccc2)ccc1-c1noc(-c2cccc(C)c2)n1 | 4
34 | COc1ccc(-c2nnc(SCC(=O)Nc3ccc(Br)c(C)c3)o2)cc1 | 4
35 | Cc1cc(OCc2nc(-c3ccc(NC(=O)c4ccc5c(c4)OCO5)cc3)no2)ccc1Cl | 4
36 | COc1cccc(-c2noc(COc3ccc4ccccc4c3)n2)c1 | 4
37 | Clc1ccc(OCc2ccccc2)c(-c2nc(-c3cccnc3)no2)c1 | 4
38 | FC(F)(F)c1cccc(-c2noc(-c3ccccc3Cl)n2)c1 | 3
